In the library only some 1.8% were active in any assay of this set; here they are far more common.
Bim-Mcl-1: inhibitors of Bim peptide binding to Mcl-1, primary screen, biochemical, bead-based flow cytometry, multiplex; Induced myeloid leukemia cell differentiation protein Mcl-1 (Homo sapiens), Q07820; Bim peptide-Mcl-1 binding; inhibition, % at 10 µM; 0.1% of 190,000 active; AID 1009, 2008; in the data active means inhibition above about 40%
Mcl1-Bid inh: Mcl-1/Bid binding inhibitors, primary screen, biochemical, TR-FRET, 1536-well; Induced myeloid leukemia cell differentiation protein Mcl-1 (Homo sapiens), Q07820; 0.97% of 220,000 active; TR-FRET Mcl-1/Bid-Dy647 peptide binding; inhibition, % at 21.7 µM;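 active means compounds that cut the binding signal by more than half at the single screening dose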;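 further: His-tagged Mcl-1 with europium anti-His antibody binding Bid BH3 peptide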
TLR9-MyD88 inh: inhibitors of TLR9-MyD88 association in cells, primary screen, cell-based, CHO, BLA complementation, fluorescence; CCF4 FRET ratio; inhibition, % at 4.98 µM; Toll-like receptor 9 (Homo sapiens) + Myeloid differentiation primary response protein …; 0.21% of 340,000 active; AID 504734, 2011;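 active means inhibition above the mean over all tested compounds plus 3 SD, cut at about 21% in these data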
Mcl1-Noxa inh: Mcl-1/Noxa binding inhibitors, primary screen, biochemical, TR-FRET, 1536-well; Induced myeloid leukemia cell differentiation protein Mcl-1 (Homo sapiens), Q07820; TR-FRET Mcl-1/Noxa peptide binding, 2 h; inhibition, % at 21.7 µM; 1.5% of 220,000 active; AID 1022, 2008;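 active means compounds that cut the protein-peptide binding signal by more than 50% relative to plate controls in a single-dose test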;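 further: His-tagged Mcl-1 with rhodamine Noxa BH3 peptide and terbium anti-His antibody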
TLR4-MyD88 BLA: inhibitors of TLR4-MyD88 association in cells, primary screen, cell-based, HeLa CL3-4, BLA complementation, FRET ratio. Toll-like receptor 4 (Homo sapiens) + Myeloid differentiation primary response protein …. inhibition, % at 8.4 µM. AID 861, 2007. 0.18% of 200,000 active. HeLa CL3-4 TLR4/MyD88 BLA complementation; in the data active means inhibition above about 25%
NOD2 RIPK2 PPI: NOD2-RIPK2 binding disruptors in cells, primary screen, fluorescence, CHO cells, BLA complementation; Receptor-interacting serine/threonine-protein kinase 2 (Homo sapiens), O43353; 0.38% of 360,000 active; inhibition, % at 4.98 µM; CCF4 ratio; in the data active means inhibition above about 21%
Target sequence (O43353 whole entry, looked up): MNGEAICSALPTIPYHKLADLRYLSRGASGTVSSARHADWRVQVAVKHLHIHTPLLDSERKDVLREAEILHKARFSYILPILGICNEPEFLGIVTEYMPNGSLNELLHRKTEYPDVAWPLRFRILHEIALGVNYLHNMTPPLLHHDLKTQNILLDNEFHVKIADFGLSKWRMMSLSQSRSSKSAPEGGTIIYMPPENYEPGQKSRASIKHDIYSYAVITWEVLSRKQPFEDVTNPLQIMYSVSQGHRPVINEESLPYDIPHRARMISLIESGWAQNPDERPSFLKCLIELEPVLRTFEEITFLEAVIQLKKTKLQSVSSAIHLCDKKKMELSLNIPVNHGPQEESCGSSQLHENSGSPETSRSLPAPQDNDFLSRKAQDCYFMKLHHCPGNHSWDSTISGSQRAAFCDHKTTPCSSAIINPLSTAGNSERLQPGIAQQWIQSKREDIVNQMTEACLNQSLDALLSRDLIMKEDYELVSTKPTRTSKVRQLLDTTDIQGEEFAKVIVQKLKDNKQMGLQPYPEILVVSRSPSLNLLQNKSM
Numbers stand for hits; - = inactive; . = no result shown.

SMILES	Bim-Mcl-1	Mcl1-Bid inh	TLR9-MyD88 inh	Mcl1-Noxa inh	TLR4-MyD88 BLA	NOD2 RIPK2 PPI
O=C1CC2(CCCCC2)CC(=O)N1CCc1ccccc1	.	.	-	.	.	-
CSc1nc(SCC(=O)NCc2ccco2)c2c3c(sc2n1)CN(C)CC3	-	-	-	83.7	-	-
CCc1ccc(OCC(=O)N(CC)CC)cc1	-	-	-	-	-	-
C=CCOC(=O)/C=C/C(=O)NC(N)=O	.	75.4	-	-	.	-
COc1cc(C2C(C#N)=C(N)Oc3cc(C)oc(=O)c32)cc2c1OCO2 (stereo not drawn)	-	-	-	51	-	-
Cc1ccc(C(=O)Nc2cccc3ccccc23)cc1	.	.	-	.	.	-
O=C(CSc1nnc(SCc2ccccc2)s1)N/N=C/C=C/c1ccccc1[N+](=O)[O-]	-	-	-	-	-	-
CCOC(=O)c1ccccc1NC(=O)c1ccc2nccnc2c1	-	-	-	51	-	-
C=CCOc1ccc(Br)cc1CNCCCN1CCOCC1	-	-	-	57	-	-
CCN1CCCc2cc(CN(CCN3CCOCC3)C(=S)Nc3cccc(OC)c3)ccc21	-	-	-	60	-	-
Cc1ccc(S(=O)(=O)N2CCOC23CCN(C(=O)C(=O)NCc2ccccc2)CC3)cc1	.	.	-	.	.	-
CC1CCc2c(nc3sc4c(c3c2N)CCCC4)C1 (stereo not drawn)	-	-	-	54	-	-
CCN(CC)c1ccc(NC(=O)c2cccc(C)c2OC)c(C)c1	-	-	-	62	-	-
NC(=S)N/N=C/c1coc2c(ccc3ccccc32)c1=O	-	76	-	-	-	-
CC(=O)Nc1cccc(NC(=O)Nc2ccc(C(C)=O)cc2)c1	-	94	-	-	-	-
Cc1cc(C)c2oc(C(=O)Nc3ccc(S(=O)(=O)Nc4nccs4)cc3)cc(=O)c2c1	.	-	-	83	.	-
C#CCN(C(=O)c1ccc(OC)c(OC2CCN(C(C)C)CC2)c1)C1CCCCC1	.	.	-	.	.	-
Cc1cc(C)c(Nc2cc(S(=O)(=O)O)c(N)c3c2C(=O)c2ccccc2C3=O)c(C)c1	-	94	-	107	-	-
COc1ccc(S(=O)(=O)N(C)CC(=O)NCc2ccco2)cc1Cl	.	.	-	.	.	-
CCOC(=O)C1=C(COC(=O)c2ccc(OC)c(OC)c2OC)NC(=O)NC1C (stereo not drawn)	.	.	-	.	.	-
Cc1cc(C)cc(C(=O)NCC(=O)OCC(=O)N2c3ccccc3NC(=O)C2(C)C)c1	-	-	-	54	-	-
CCC(C)Sc1cccc(-c2nc3cc(C)ccn3c2NCc2ccccc2)c1 (stereo not drawn)	.	.	-	.	.	-
N#Cc1c(-c2ccco2)cc(-c2cccnc2)nc1N	-	-	-	62	-	-
Cc1ccc(C)n1Cc1ccc(C(=O)O)cc1	-	-	-	62	-	-
CCOc1ccc(-c2cc(C(=O)NCCCN3CCCC3)c3ccccc3n2)cc1	.	.	-	.	.	-
SMILES	Bim-Mcl-1	Mcl1-Bid inh	TLR9-MyD88 inh	Mcl1-Noxa inh	TLR4-MyD88 BLA	NOD2 RIPK2 PPI
O=C(CC(=O)NC1CCCCC1)N/N=C/c1ccccc1F	-	-	.	-	-	.
Cn1c(=O)c(C(=O)COC(=O)c2cc(-c3ccco3)nc3ccccc23)c(N)n(CC2CC2)c1=O	-	-	.	95.2	-	.
Oc1ccc(N=Nc2cccc(C(F)(F)F)c2)cc1C=Nc1ccc(N2CCOCC2)cc1	-	-	-	68.8	-	-
CCOc1ccc(CCNC(=O)CCc2nnc3ccc(N4CCCCC4)nn23)cc1OCC	.	.	-	.	.	-
Cc1ccc(-c2nn(-c3ccccc3)cc2C(=O)NCC2CCCO2)cc1 (stereo not drawn)	.	.	-	.	.	-
CSc1ccc(NC(=O)NCCCN2CCN(c3ccccc3F)CC2)cc1	-	-	-	58	-	-
O=C(OCC(=O)N1CCN(C(=O)c2ccco2)CC1)c1cc(-c2ccco2)nc2ccccc12	-	-	-	99.0	-	-
COC(=O)c1ccc(OC(=O)CN2C(=O)c3ccccc3C2=O)cc1	.	.	-	.	.	-
CCOC(=O)C1CCCN(Cc2ccc(OC)c(OCc3ccccc3)c2)C1 (stereo not drawn)	.	.	-	.	.	-
CCOC(=O)C(Cc1ccccc1)C(=O)Nc1ccc(N(CC)CC)cc1 (stereo not drawn)	-	-	-	60	-	-
COc1cc(/C=N/NC(=O)c2ccc(COc3cc(C)ccc3C(C)C)cc2)cc(OC)c1O	-	-	-	51	-	-
c1ccc2cc3[nH]c(CN4CCOCC4)nc3cc2c1	-	-	-	-	-	-
CCC(C)OC(=O)C1=C(C)NC2=C(C(=O)C(C(=O)OC)C(C)C2)C1c1ccc(N(C)C)cc1 (stereo not drawn)	-	-	-	60	-	-
CN(Cc1ccc(OC(F)F)cc1)C(=O)C1CCN(S(=O)(=O)c2ccc3c(c2)OCCO3)CC1	.	.	-	.	.	-
COc1ccc(-n2c(N)c(-c3nc4ccccc4n3C)sc2=S)cc1	-	-	-	89	-	-
CC(C)Cn1c(=O)c2c(nc3n2CC(C)CN3Cc2ccccc2)n(C)c1=O (stereo not drawn)	.	.	-	.	.	-
O=C1C=C(c2ccc(F)nc2)C[C@@H](c2ccc3c(c2)OCO3)C1	.	.	-	.	.	-
CN(C)c1ccc(C(=O)Nc2nnc(-c3ccc(Cl)cc3)o2)cc1	-	-	-	69	-	-
CCNc1nc(NCC)nc(C(=O)NN)n1	-	-	-	75	-	-
Cc1cc(C)c(S(=O)(=O)c2ccc(Cl)cc2)c(Cl)n1	-	-	-	-	-	-
CC1=C(SCCC#N)S/C(=C2\SC(C)=C(SCCC#N)S2)S1	-	96	-	74	-	-
CNS(=O)(=O)c1ccc2nc(NC(=O)c3ccc(N4C(=O)CCC4=O)cc3)sc2c1	-	-	-	60	-	-
CCOc1ccc(NC(=O)C2CCCN(S(=O)(=O)c3c(C)noc3C)C2)cc1 (stereo not drawn)	.	.	-	.	.	-
O=C(COc1cccnc1[N+](=O)[O-])Nc1ccc(Cl)c(S(=O)(=O)N2CCOCC2)c1	.	-	-	-	.	-
CCn1c(C)cc(/C=C2/SC(=S)NC2=O)c1C	-	-	-	-	-	-
Cc1ccc(-n2nc(-c3ccco3)cc2C(=O)O)c(C)c1	-	-	-	79	-	-
O=C(COC(=O)c1cc[n+]([O-])cc1)Nc1ccccc1Cl	-	87	-	-	-	-
O=C(CCS(=O)(=O)c1ccccc1)Nc1cccc2c1C(=O)NC2=O	-	-	-	-	-	-
Cc1cccnc1C(NC(=O)C1CCN(CCCc2ccccc2)CC1)c1ccc(F)cc1 (stereo not drawn)	.	.	.	.	.	-
